# Assay results from PubChem BioAssay AID1159580 (chemical genetic matrix, 2015).
# Where “and” joins values, the source holds several entries; their conditions need not be identical. Equal entries are not always repeated. About 2,000 (36%) of roughly 5,500 compounds were called active. Another 18% or so got no clear call; they are omitted. The list shows a part of the results. Values without a mark were called inactive. Cut-off read from the data, not from the text of the source: active = normalized growth mostly below about 0.91 (no sharp cut-off); inconclusive = no clear call, values can overlap the other calls; inactive = mostly above about 0.92.
# Assay: chemical genetic growth profiling, strain panel (AID 1159580);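 note: tested at 20 µM; growth read once vehicle control cultures reached saturation at 30 °C; 1 = growth at the plate median or of vehicle wells; lower values mean less growth of the strain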
# Conditions: S. cerevisiae deletion strains, growth OD
compound,measurement,setting,value
COc1ccc2cc1Oc1ccc(cc1)C[C@H]1c3cc(c(OC)cc3CCN1C)Oc1c(OC)c(OC)cc3c1[C@H](C2)N(C)CC3,normalized growth,"locus YAL013W, strain DEP1, stronger effect = lower value",1.01
same,normalized growth,"locus YAL021C, strain ccr4, stronger effect = lower value",0.853 (active)
same,normalized growth,"locus YAL026C, strain drs2, stronger effect = lower value",1
same,normalized growth,"locus YAL030W, strain snc1, stronger effect = lower value",1.01
same,normalized growth,"locus YBL061C, strain skt5, stronger effect = lower value",1.01
same,normalized growth,"locus YBR009C, strain hhf1, stronger effect = lower value",0.982
same,normalized growth,"locus YBR021W, strain FUR4, stronger effect = lower value",0.596 (active)
same,normalized growth,"locus YBR023C, strain chs3, stronger effect = lower value",1.01
same,normalized growth,"locus YBR171W, strain sec66, stronger effect = lower value",1.02
same,normalized growth,"locus YBR229C, strain ROT2, stronger effect = lower value",1.01
same,normalized growth,"locus YBR231C, strain swc5, stronger effect = lower value",0.988
same,normalized growth,"locus YBR279W, strain paf1, stronger effect = lower value",0.998
same,normalized growth,"locus YCL011C, strain gbp2, stronger effect = lower value",0.988
same,normalized growth,"locus YCL016C, strain dcc1, stronger effect = lower value",0.968
same,normalized growth,"locus YCL029C, strain bik1, stronger effect = lower value",1.03
same,normalized growth,"locus YCL069W, strain vba3, stronger effect = lower value",1.01
same,normalized growth,"locus YCR088W, strain abp1, stronger effect = lower value",1.01
same,normalized growth,"locus YDL005C, strain med2, stronger effect = lower value",1
same,normalized growth,"locus YDL035C, strain GPR1, stronger effect = lower value",0.977
same,normalized growth,"locus YDL040C, strain nat1, stronger effect = lower value",1
same,normalized growth,"locus YDL074C, strain BRE1, stronger effect = lower value",0.972
same,normalized growth,"locus YDL101C, strain DUN1, stronger effect = lower value",1.01
same,normalized growth,"locus YDL134C, strain PPH21, stronger effect = lower value",1.01
same,normalized growth,"locus YDL185W, strain tfp1, stronger effect = lower value",1.01
same,normalized growth,"locus YDL192W, strain arf1, stronger effect = lower value",0.997
same,normalized growth,"locus YDR001C, strain nth1, stronger effect = lower value",1.02
same,normalized growth,"locus YDR069C, strain doa4, stronger effect = lower value",0.733 (active)
same,normalized growth,"locus YDR101C, strain arx1, stronger effect = lower value",1.01
same,normalized growth,"locus YDR137W, strain rgp1, stronger effect = lower value",0.998
same,normalized growth,"locus YDR150W, strain NUM1, stronger effect = lower value",1.01
same,normalized growth,"locus YDR159W, strain sac3, stronger effect = lower value",1.02
same,normalized growth,"locus YDR162C, strain NBP2, stronger effect = lower value",0.974
same,normalized growth,"locus YDR195W, strain ref2",1.02
same,normalized growth,"locus YDR297W, strain sur2, stronger effect = lower value",1
same,normalized growth,"locus YDR318W, strain mcm21, stronger effect = lower value",1
same,normalized growth,"locus YDR334W, strain swr1, stronger effect = lower value",1.01
same,normalized growth,"locus YDR335W, strain msn5, stronger effect = lower value",0.999
same,normalized growth,"locus YDR388W, stronger effect = lower value",0.241 (active)
same,normalized growth,"locus YDR392W, strain spt3, stronger effect = lower value",0.79
same,normalized growth,"locus YDR502C, strain sam2, stronger effect = lower value",0.99
same,normalized growth,"locus YEL003W, strain gim4, stronger effect = lower value",0.998
same,normalized growth,"locus YEL037C, strain rad23, stronger effect = lower value",0.989
same,normalized growth,"locus YEL061C, strain CIN8 (second series), stronger effect = lower value",1.01
same,normalized growth,"locus YEL061C, strain CIN8, stronger effect = lower value",1.01
same,normalized growth,"locus YER015W, strain faa2, stronger effect = lower value",0.997
same,normalized growth,"locus YER016W, strain bim1, stronger effect = lower value",1
same,normalized growth,"locus YER110C, stronger effect = lower value",1.03
same,normalized growth,"locus YER111C, strain swi4, stronger effect = lower value",0.997
same,normalized growth,"locus YER155C, strain BEM2 (second series), stronger effect = lower value",0.887
same,normalized growth,"locus YER155C, strain BEM2, stronger effect = lower value",1.03
same,normalized growth,"locus YER167W, strain BCK2, stronger effect = lower value",0.964
same,normalized growth,"locus YFR010W, strain ubp6, stronger effect = lower value",0.854 (active)
same,normalized growth,"locus YGL078C, strain dbp3, stronger effect = lower value",1.01
same,normalized growth,"locus YGL086W, strain mad1, stronger effect = lower value",0.983
same,normalized growth,"locus YGL167C, strain pmr1, stronger effect = lower value",1
same,normalized growth,"locus YGL173C, strain kem1, stronger effect = lower value",1.02
same,normalized growth,"locus YGL227W, strain vid30, stronger effect = lower value",0.997
same,normalized growth,"locus YGL240W, strain doc1, stronger effect = lower value",1.01
same,normalized growth,"locus YGL248W, strain PDE1, stronger effect = lower value",1
same,normalized growth,"locus YGL253W, strain hxk2, stronger effect = lower value",1.01
same,normalized growth,"locus YGR078C, strain PAC10, stronger effect = lower value",0.996
same,normalized growth,"locus YGR135W, strain pre9, stronger effect = lower value",0.931
same,normalized growth,"locus YGR229C, strain SMI1, stronger effect = lower value",0.993
same,normalized growth,"locus YGR252W, strain gcn5, stronger effect = lower value",0.855
same,normalized growth,"locus YHR013C, strain ard1, stronger effect = lower value",0.902
same,normalized growth,"locus YHR027C, strain rpn1, stronger effect = lower value",1.02
same,normalized growth,"locus YHR030C, strain SLT2, stronger effect = lower value",1.01 and 1
same,normalized growth,"locus YHR079C, strain IRE1 (second series), stronger effect = lower value",1.01
same,normalized growth,"locus YHR079C, strain IRE1, stronger effect = lower value",0.987
same,normalized growth,"locus YHR094C, strain hxt1, stronger effect = lower value",1.02
same,normalized growth,"locus YHR129C, strain ARP1, stronger effect = lower value",1.01
same,normalized growth,"locus YHR142W, strain chs7, stronger effect = lower value",1.01
same,normalized growth,"locus YHR200W, strain rpn10, stronger effect = lower value",0.989
same,normalized growth,"locus YIL066C, strain RNR3, stronger effect = lower value",1
same,normalized growth,"locus YIL073C, strain SPO22, stronger effect = lower value",1.31
same,normalized growth,"locus YIL125W, strain kgd1, stronger effect = lower value",1.01
same,normalized growth,"locus YIR030C, strain dcg1, stronger effect = lower value",1.02
same,normalized growth,"locus YJL092W, strain hpr5, stronger effect = lower value",1.01
same,normalized growth,"locus YJL095W, strain BCK1 (second series), stronger effect = lower value",1.02
same,normalized growth,"locus YJL095W, strain BCK1, stronger effect = lower value",1.02 and 1.06
same,normalized growth,"locus YJL115W, strain asf1, stronger effect = lower value",1.01
same,normalized growth,"locus YJL129C, strain trk1, stronger effect = lower value",1.01
same,normalized growth,"locus YJL134W, strain LCB3, stronger effect = lower value",1.02
same,normalized growth,"locus YJL154C, strain vps35, stronger effect = lower value",1
same,normalized growth,"locus YJL164C, strain tpk1, stronger effect = lower value",0.986
same,normalized growth,"locus YJL166W, strain qcr8, stronger effect = lower value",0.984
same,normalized growth,"locus YJL168C, strain set2, stronger effect = lower value",1.01
same,normalized growth,"locus YJL187C, strain SWE1 (second series), stronger effect = lower value",1
same,normalized growth,"locus YJR043C, strain POL32, stronger effect = lower value",0.996
same,normalized growth,"locus YJR066W, strain TOR1, stronger effect = lower value",0.955
same,normalized growth,"locus YJR075W, strain HOC1, stronger effect = lower value",0.924
